From PubChem
KAT2A inh = blocks human GCN5L2 histone acetyltransferase; 0.21% of 390,000 active; GCN5L2 HAT assay, ThioGlo1 CoA-SH fluorescence; AID 504327; Q92830; Potency, µM (series often up to 58.9 µM), for inactives: top-dose activity change, negative = inhibition, actives largely listed as inhibitors
Target sequence (Q92830 whole entry, looked up): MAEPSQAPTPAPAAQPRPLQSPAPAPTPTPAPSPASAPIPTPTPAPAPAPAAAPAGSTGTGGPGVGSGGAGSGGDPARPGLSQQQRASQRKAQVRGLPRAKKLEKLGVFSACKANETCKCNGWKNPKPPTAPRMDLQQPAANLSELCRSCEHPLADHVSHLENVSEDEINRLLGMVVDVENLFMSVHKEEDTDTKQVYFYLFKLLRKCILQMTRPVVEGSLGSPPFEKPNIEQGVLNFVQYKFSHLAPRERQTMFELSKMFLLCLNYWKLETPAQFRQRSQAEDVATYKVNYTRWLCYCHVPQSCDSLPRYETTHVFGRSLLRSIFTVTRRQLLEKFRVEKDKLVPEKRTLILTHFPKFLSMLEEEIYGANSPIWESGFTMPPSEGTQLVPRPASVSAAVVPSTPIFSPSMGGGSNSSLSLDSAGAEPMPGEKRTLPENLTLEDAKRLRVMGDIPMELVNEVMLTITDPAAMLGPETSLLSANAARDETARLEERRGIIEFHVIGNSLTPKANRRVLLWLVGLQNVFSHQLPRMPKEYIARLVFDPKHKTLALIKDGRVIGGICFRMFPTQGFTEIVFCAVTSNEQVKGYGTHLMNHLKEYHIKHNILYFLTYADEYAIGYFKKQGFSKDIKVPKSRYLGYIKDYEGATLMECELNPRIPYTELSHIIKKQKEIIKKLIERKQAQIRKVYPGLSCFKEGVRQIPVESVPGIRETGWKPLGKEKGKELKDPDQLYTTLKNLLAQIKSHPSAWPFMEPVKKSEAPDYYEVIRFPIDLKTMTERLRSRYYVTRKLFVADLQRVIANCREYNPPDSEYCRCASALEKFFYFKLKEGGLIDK
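Fluorescence readout, Ex340nm/Em540nm: ThioGlo1 (50uM final) reacts with free CoA thiol released as 20nM GCN5L2 acetylates H3(1-25) peptide (75uM) using acetyl-CoA (70uM). Compound and enzyme sat 15 min beforehand; 20 min room-temperature reaction.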
DT40 TDP1 CPT = DT40-hTDP1 cell growth loss with CPT | AID 686979 | chicken DT40 Tdp1-/-;hTDP1 cells + 20 nM CPT, ATP luminescence, 48 h | Potency, µM (titrated, usually from 46.2 µM), for the others: at the top dose activity change, negative = growth inhibition, usual class: inhibitors | 12% of 420,000 active; also: nearly all actives have a fitted effect of over 55% in size
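Chicken DT40 Tdp1-/- cells complemented with human TDP1, 400 cells/well, exposed to compounds plus 20 nM camptothecin for at least 48 h at 37 C; viability read as ATP content by CellTiter-Glo luminescence.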
DT40 TDP1 no CPT = qHTS for Inhibitors of human tyrosyl-DNA phosphodiesterase 1 (TDP1): qHTS in cells in absence of CPT; DT40 Tdp1-/- hTDP1 cells, no CPT, ATP luminescence, 48 h; Potency, µM (highest dose often 46.2 µM), without a hit: at the highest dose activity change, negative = growth inhibition, most hits filed as inhibitors; 15% of 420,000 active; also: nearly all actives have a fitted effect of over 55% in size
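Readout: luminescence from CellTiter-Glo after 30 min in the dark at RT. Cells: DT40 Tdp1-/- with stable hTDP1, 400/well. Exposure: compounds alone, ≥48 hr, 37 °C.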
VDR inhibitor = vitamin D3 receptor (human) inhibition; AID 504847; VDR-SRC2-3 peptide fluorescence polarization, 2 h; Potency, µM, without a hit: max response, negative = inhibition, hits mostly inhibitors; 0.93% of 400,000 active; P11473
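VDR–SRC2-3 interaction, FP format. Cmpds 23 nl via pintool, brief spin, 2 h ambient incubation.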
PLK1 PBD inh = blocks phosphopeptide binding to human PLK1 polo-box domain; 2.8% of 360,000 active; AID 720504; P53350; Plk1 PBD binding of FITC phosphopeptide, fluorescence polarization; Potency, µM, without a hit: max response, negative = inhibition, hits mostly inhibitors; also: series mostly up to about 57 µM; nearly all actives have a fitted effect of over 65% in size
TDP1 inh = blocks human tyrosyl-DNA phosphodiesterase 1; 0.28% of 350,000 active; recombinant TDP1, AlphaScreen DNA substrate cleavage; Q9NUW8; Potency, µM (doses to about 130 µM), without a hit: at the highest dose activity change, negative = inhibition, most hits filed as inhibitors; also: nearly all actives have a fitted effect of over 40% in size
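Here, a 5' biotin and 3' phosphotyrosine-FITC DNA oligonucleotide reports Tdp1 activity: intact substrate bridges AlphaScreen beads, while cleavage leaves a 3' phosphate and drops signal. All incubations at room temperature.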
* = called active by the depositor; ? = inconclusive; . = no result given; ! = not confirmed by another sample; [ ] = dose if it differs, or a comment. Sampled rows, rich in hits. Any-hit rate of the full collection: about 18%. Calls follow the shape of the dose curve; as a rule, active = well fitted curve in the direction sought with a large enough effect; inconclusive = small, poorly fitted or top-dose-only effect, or another doubt; inactive = no such curve, though single readings can be large; an effect the other way counts as inactive or inconclusive. % is scaled to controls: 0 for no effect and ±100 for the full control effect; potency is read from the fitted curve at half-maximal effect.

SMILES | KAT2A inh | DT40 TDP1 CPT | DT40 TDP1 no CPT | VDR inhibitor | PLK1 PBD inh | TDP1 inh
N=c1oc2ccccc2cc1-c1nc(-c2ccccc2)cs1 | ? | ? | 23.1µM* | -2.9% | -1.3% | -4.2%
COCCCNC(=O)CSc1nc2nc(C)c(Cc3ccccc3Cl)c(C)n2n1 | -3.7% | ? | ? | -4.7% | . | 2.9%
COc1ccc(Cc2c(-c3ccc(F)cc3)nc3cc(C)c(Br)c(C)n23)c(C)c1 | . | ? | 18.4µM* | . | -1.2% | .
CSc1ccccc1OCc1cc(C(=O)N2CCN(C)C(c3ccccc3)C2)no1 (centres undefined) | . | 20.6µM* | -71.3% | 11.0% | -1.4% | .
O=C(Nc1ccsc1C(=O)N1CCCC1)c1ccccc1 | -2.8% | 16.4µM* | 20.6µM* | -17.3% | 1.3% | 2.9%
O=C(CSc1nc2ccccc2c(=O)n1-c1ccccc1)NCC1CCCO1 (centres undefined) | -9.6% | -26.9% | ? | -10.1% | -3.2% | 4.4%
CCOC(=O)[C@]12CCC=C1N(Cc1cccc3ccccc13)C(=O)[C@H](CC(=O)NCC1CCCCC1)C2 | . | 23.1µM* | 20.6µM* | . | -12.6% | .
OC(CN1C2=NCCN2c2ccccc21)c1ccc2c(c1)OCO2 (centres undefined) | -0.7% | ? | 23.1µM* | 12.0% | -9.0% | -2.0%
COc1ccc(-c2nc(NC(=O)c3ccco3)sc2C)cc1 | . | 20.6µM* | 23.1µM* | . | -8.8% | .
Cc1ccn2c(C(=O)CSc3ccccc3)c(C)nc2c1 | 1.8% | 8.2µM* | 8.2µM* | -1.3% | -5.5% | -0.6%
O=C(NCC1CCN(Cc2cccc(Cl)c2)CC1)Nc1cc(Cl)ccc1Cl | -12.3% | 23.1µM* | 13µM* | -5.4% | . | 0.0%
COC1=CC(=O)C(OC)=C(OC)C1=O | . | 0.731µM* | 1.16µM* | -5.3% | -13.6% | .
Cc1nc(N2CCN(c3ccccn3)CC2)c2c(C)c(C(=O)Nc3ccc(F)cc3Cl)sc2n1 | -13.8% | 23.1µM* | 20.6µM* | -26.6% | -14.2% | 3.0%
Cc1cccc(N2CCN(C(=O)CCc3nc4ccccc4c(=O)[nH]3)CC2)c1C | -7.6% | -8.2% | ? | 0.1% | 1.9% | 0.8%
N#CC1=C(S)N(c2ccccc2)C(c2cccs2)NC1=O (centres undefined) | -18.0% | ? | ? | ? | ? | -5.3%
Cc1nnc(NC(=O)CSc2nc(C(C)C)nc3sc(C)c(C)c23)s1 | -1.0% | ? | 8.2µM* | 1.3% | -7.2% | 0.0%
O=S1(=O)CCN(OCc2ccc(Cl)cc2)CC1 | -8.5% | -12.1% | -6.5% | 10.6% | 2.7% | 3.6%
COc1ccc(/C=N/NC(=O)c2cccnc2)cc1CN1CCCc2ccccc21 | -5.2% | ? | 11.6µM* | -11.8% | -15.0% | 10.3%
NC(=O)N1c2ccccc2CC(=O)c2ccccc21 | -0.5% | ? | ? | 50.1µM*! | -18.5% | 1.2%
O=C(CCc1nc2ccccc2c(=O)[nH]1)NNC(=O)COc1ccc(Br)cc1 | -5.5% | ? | -1.9% | -14.9% | 2.3% | -7.4%
CCCOP(=O)(OCCC)C(Nc1ccc(C(=O)O)cc1)c1ccccc1 (centres undefined) | -3.3% | -16.4% | -5.2% | -11.1% | -6.6% | 0.0%
O=C(Nc1c(-c2ccc3c(c2)OCO3)[nH][nH]c1=O)c1ccccc1 | . | ? | ? | . | 13.4µM* | .
Cn1c(-c2ccccc2)c(C(=O)CCl)c2ccccc21 | -17.1% | 2.59µM* | 3.26µM* | 70.8µM* | ? | 7.7%
O=C(NC(c1ccccc1)c1cc(Cl)c2cccnc2c1O)c1cccnc1 (centres undefined) | 4.6% | . | . | . | . | 0.0%
COC(=O)C1=CN(c2ccc(Oc3ccccc3)cc2)C(N)=C(C#N)C1c1cccc(F)c1 (centres undefined) | . | ? | 8.2µM* | . | -0.2% | .
SMILES | KAT2A inh | DT40 TDP1 CPT | DT40 TDP1 no CPT | VDR inhibitor | PLK1 PBD inh | TDP1 inh
CC(C)C1OC(c2cccc(NC(=O)c3cccs3)c2)OCC1(C)C (centres undefined) | -16.0% | ? | 23.1µM* | -12.2% | -3.2% | -1.3%
CCOC(=O)c1sc(NC(=O)c2cccc(S(=O)(=O)N(CC)CC)c2)cc1C | 0.2% | 2.59µM* | 4.61µM* | 11.1% | 1.1% | 5.6%
COC(=O)c1ccc(NS(=O)(=O)c2cc(-c3cc(C)no3)ccc2OC)cc1 | -2.4% | 3.66µM* | 2.91µM* | 6.1% | -3.4% | 3.1%
Cc1ccc(SCc2nc3ccccc3n2CC(=O)Nc2ccc(Cl)cc2)cc1 | -9.3% | 20.6µM* | ? | -0.3% | -3.8% | 4.0%
CCN(CC)S(=O)(=O)c1ccc(N2CCOCC2)c(NC(=O)CCC2CCCCC2)c1 | -7.7% | 20.6µM* | ? | -3.2% | ? | 2.7%
CCOc1ccccc1N1CC(c2nc3ccccc3n2CCCCOc2ccccc2)CC1=O (centres undefined) | -14.8% | -7.4% | -7.8% | 17.5% | . | 5.1%
Cc1occc1C(=O)Nc1nnc(-c2cccs2)s1 | -0.1% | 40.1% | -14.7% | 3.9% | -14.6% | 4.7%
NC(=O)N/N=C/C=C/c1ccc(F)cc1 | 1.1% | 7.9% | -2.0% | 5.2% | 1.6% | 6.3%
Cc1ccccc1NC(=O)Cn1nnc(S(=O)(=O)c2ccc(C(C)(C)C)cc2)c1N | -12.7% | ? | ? | -23.8% | -13.5% | -6.6%
COc1ccccc1C(=O)Nc1nnc(-c2ccc3c(c2)CCCC3)o1 | -14.2% | ? | 23.1µM* | 4.8% | 2.3% | 11.0%
CCOC(=O)c1cc(NC(=O)/C=C\C(=O)O)ccc1Cl | 18.4% | -10.7% | -0.7% | 0.8% | -6.8% | 0.0%
Cc1ccc(N2C(=O)CCC(C(=O)O)C2c2cccs2)cc1 (centres undefined) | -1.8% | 2.7% | -14.0% | 1.6% | -8.6% | 0.0%
CCCC[C@]12Cc3cc(OC)c(OC)cc3C(O1)c1c(cc(-c3ccccc3)oc1=O)O2 | -11.0%[12.7 µM] | . | . | . | . | .
O=C(NC(=S)N(CCO)Cc1ccccc1)c1ccc(F)cc1Cl | -11.6% | 3.2% | 6.2% | 3.9% | -5.0% | .
CC(C)CN1CCc2nc(-c3ccccc3)c3c(c2CC1)COC(C)C3 (centres undefined) | . | . | . | . | . | 5.8%[21 µM]
COc1cccc(CNC(=O)[C@@H](C)N2C(=O)N3CCc4c([nH]c5ccc(OC)cc45)C3(C)C2=O)c1 (some centres undefined) | -7.2% | 14.6µM* | 16.4µM* | -16.3% | 3.4% | .
